From PubChem BioAssay (Tox21)
“And” between values parts separate entries of the source, which are not always exact repeats. Identical values can stand only once. Inconclusive results are not listed. More than one record can exist for a structure, and the calls need not agree. The source made the active and inactive calls. Unless noted, calls come from the whole dose curve; as a rule, active = well fitted curve in the direction sought with a large enough effect in the repeat runs; inconclusive = weak or mixed curves; inactive = no such curve, though single readings can be large; an effect the other way counts as inactive or inconclusive.

Assays:
[1] = qHTS assay to identify small molecule antagonists of the glucocorticoid receptor (GR) signaling pathway - cell viability counter screen (AID 720693); note: nearly all actives have a fitted effect of over 55% in size
[2] = qHTS assay for identifying genotoxic compounds that show differential cytotoxicity against isogenic chicken DT40 cell lines with known DNA damage response pathways - wild type cell line (AID 743012); note: nearly all actives have a fitted effect of over 60% in size; note: potency is the fitted concentration of half-maximal effect
How it was run: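 Cytotoxicity in repair-proficient parental chicken DT40 cells serves as the comparator for Rad54/Ku70- and Rev3-deficient lines. Cells were exposed to compounds for 40 h at 37 C/5% CO2, and ATP-based luminescence (CellTiter-Glo) measured viability.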

[3] = qHTS assay for identifying genotoxic compounds that show differential cytotoxicity against isogenic chicken DT40 cell lines with known DNA damage response pathways - Rev3 mutant cell line (AID 743014); note: nearly all actives have a fitted effect of over 55% in size; note: potency is the fitted concentration of half-maximal effect
[4] = qHTS assay for identifying genotoxic compounds that show differential cytotoxicity against isogenic chicken DT40 cell lines with known DNA damage response pathways - Rad54/Ku70 mutant cell line (AID 743015); note: nearly all actives have a fitted effect of over 60% in size; note: potency is the fitted concentration of half-maximal effect
[5] = qHTS assay to identify small molecule antagonists of the androgen receptor (AR) signaling pathway - cell viability counter screen (AID 743033; note: nearly all actives have a fitted effect of over 45% in size)
[6] = qHTS assay to identify small molecule antagonists of the androgen receptor (AR) signaling pathway using the MDA cell line - cell viability counter screen (AID 743041; note: nearly all actives have a fitted effect of over 45% in size)
How it was run: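 Compound exposure lasted 16 h at 37C in MDA-kb2 AR-luc cells stimulated with R1881. Protease-based CellTiter-Fluor reagent was applied for the final 30 min and fluorescence measured.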

[7] = qHTS assay to identify small molecule antagonists of the thyroid receptor (TR) signaling pathway - cell viability counter screen (AID 743064); note: nearly all actives have a fitted effect of over 50% in size; note: potency is the fitted concentration of half-maximal effect
How it was run: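 Fluorescence from CellTiter-Fluor, added after 23.5 h exposure at 37 °C, reported viability of GH3.TRE-Luc cells co-treated with compound and 1 nM T3. Measured in the same wells as the luciferase TR readout.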

[8] = qHTS assay to identify small molecule antagonists of the thyroid receptor (TR) signaling pathway (AID 743065); note: nearly all actives have a fitted effect of over 55% in size; note: potency is the fitted concentration of half-maximal effect
How it was run: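 GH3.TRE-Luc rat pituitary cells (two TREs driving luciferase) were dosed with compound, then stimulated with 1 nM T3 (final) for 23.5 h at 37 C. ONE-Glo luminescence was the read-out, with CellTiter-Fluor fluorescence as the cytotoxicity counter-screen.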

[9] = tested on: thyroid hormone receptor (rat, GH3 cells); test: qHTS assay to identify small molecule agonists of the thyroid receptor (TR) signaling pathway (AID 743066; calls by dose curve)
[10] = target: Estrogen receptor (Homo sapiens) (UniProt P03372); test: qHTS assay to identify small molecule antagonists of the estrogen receptor alpha (ER-alpha) signaling pathway (AID 743069; active = well fitted curve in the direction sought with a large enough effect in the signal ratio in the repeat runs, not every such curve was filed as active; the % refers to the signal ratio)
How it was run: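 In this cell-based reporter format, GripTite HEK293 cells harbouring ER-alpha-UAS-bla were grown overnight with 2% charcoal-stripped FBS, dosed with DMSO-dissolved compounds, then challenged with 17beta-estradiol. After 18 hr at 37C, beta-lactamase activity was detected by FRET fluorescence.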

[11] = qHTS assay to identify small molecule antagonists of the estrogen receptor alpha (ER-alpha) signaling pathway - cell viability counter screen (AID 743074; calls by dose curve; note: nearly all actives have a fitted effect of over 45% in size)
[12] = target: Estrogen receptor (Homo sapiens) (UniProt P03372); test: qHTS assay to identify small molecule agonists of the estrogen receptor alpha (ER-alpha) signaling pathway (AID 743075; calls by dose curve)
[13] = target: Estrogen receptor (Homo sapiens) (UniProt P03372); test: qHTS assay to identify small molecule agonists of the estrogen receptor alpha (ER-alpha) signaling pathway using the BG1 cell line (AID 743079); note: nearly all actives have a fitted effect of over 20% in size; note: potency is the fitted concentration of half-maximal effect
[14] = qHTS assay to identify small molecule antagonists of the estrogen receptor alpha (ER-alpha) signaling pathway using the BG1 cell line (AID 743080; calls by dose curve;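 note: BG1 cells stimulated with 17beta-estradiol alongside compound; series mostly up to about 70 µM; nearly all actives have a fitted effect of over 25% in size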)
How it was run: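 BG1-Luc-4E2 cells (endogenous full-length ER-alpha, stable 4×ERE-luciferase) were starved 5 days in phenol-red-free medium with 10% charcoal-stripped FBS, plated 24 h, then given compound plus 17beta-estradiol for 21.5 h at 37 C; ONE-Glo luminescence read after 30 min.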

[15] = qHTS assay to identify small molecule antagonists of the estrogen receptor alpha (ER-alpha) signaling pathway using the BG1 cell line - cell viability counter screen (AID 743081);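 note: compound given together with 17beta-estradiol as the ER stimulus; series mostly up to about 70 µM; nearly all actives have a fitted effect of over 45% in size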
[16] = target: Aromatase (Homo sapiens) (UniProt P11511); test: qHTS assay to identify aromatase inhibitors (AID 743083); note: series mostly up to about 70 µM; nearly all actives have a fitted effect of over 55% in size
[17] = target: Androgen receptor (Homo sapiens) (UniProt P10275); test: qHTS assay to identify small molecule antagonists of the androgen receptor (AR) signaling pathway (AID 743035; active = well fitted inhibition curve with a large enough effect in the signal ratio in the repeat runs, not every such curve was filed as active; the % refers to the signal ratio; note: potency is the fitted concentration of half-maximal effect)
How it was run: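 Steps: seed AR-UAS-bla GripTite HEK293 cells, incubate 4 h at 37C; pin in test compound, then add agonist R1881; incubate 16 h at 37C; add LiveBLAzer B/G FRET substrate, 2 h at room temperature; read fluorescence.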

[18] = target: Androgen receptor (Homo sapiens) (UniProt P10275); test: qHTS assay to identify small molecule agonists of the androgen receptor (AR) signaling pathway (AID 743036; active = well fitted activation curve with a large enough effect in the signal ratio in the repeat runs, with a control signal flat, not every such curve was filed as active; the % refers to the signal ratio)
How it was run: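 Fluorescence from a beta-lactamase FRET substrate served as read-out in AR-UAS-bla GripTite HEK293 cells. Cells were treated with DMSO-dissolved compounds for 16 h at 37C, then with LiveBLAzer B/G substrate for 2 h at room temperature.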

[19] = target: Androgen receptor (Homo sapiens) (UniProt P10275); test: qHTS assay to identify small molecule agonists of the androgen receptor (AR) signaling pathway using the MDA cell line (AID 743040; note: nearly all actives have a fitted effect of over 20% in size)
How it was run: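 Testing was done with the MDA-kb2 AR-luc line, a human breast carcinoma stably transfected with MMTV-luciferase containing AR and GR response elements. Cells were exposed 16 h at 37C before ONE-Glo luminescence detection.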

[20] = target: Androgen receptor (Homo sapiens) (UniProt P10275); test: qHTS assay to identify small molecule antagonists of the androgen receptor (AR) signaling pathway using the MDA cell line (AID 743042; note: nearly all actives have a fitted effect of over 55% in size; note: potency is the fitted concentration of half-maximal effect)
How it was run: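 MDA-kb2 breast carcinoma cells carrying MMTV-luciferase (AR/GR responsive) were co-treated with compounds and the agonist R1881 for 16 h at 37C. Inhibition read as ONE-Glo luminescence; CellTiter-Fluor fluorescence measured in parallel for cytotoxicity.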

Measured: Potency

Sequence of Estrogen receptor (Homo sapiens) (P03372 whole entry, looked up): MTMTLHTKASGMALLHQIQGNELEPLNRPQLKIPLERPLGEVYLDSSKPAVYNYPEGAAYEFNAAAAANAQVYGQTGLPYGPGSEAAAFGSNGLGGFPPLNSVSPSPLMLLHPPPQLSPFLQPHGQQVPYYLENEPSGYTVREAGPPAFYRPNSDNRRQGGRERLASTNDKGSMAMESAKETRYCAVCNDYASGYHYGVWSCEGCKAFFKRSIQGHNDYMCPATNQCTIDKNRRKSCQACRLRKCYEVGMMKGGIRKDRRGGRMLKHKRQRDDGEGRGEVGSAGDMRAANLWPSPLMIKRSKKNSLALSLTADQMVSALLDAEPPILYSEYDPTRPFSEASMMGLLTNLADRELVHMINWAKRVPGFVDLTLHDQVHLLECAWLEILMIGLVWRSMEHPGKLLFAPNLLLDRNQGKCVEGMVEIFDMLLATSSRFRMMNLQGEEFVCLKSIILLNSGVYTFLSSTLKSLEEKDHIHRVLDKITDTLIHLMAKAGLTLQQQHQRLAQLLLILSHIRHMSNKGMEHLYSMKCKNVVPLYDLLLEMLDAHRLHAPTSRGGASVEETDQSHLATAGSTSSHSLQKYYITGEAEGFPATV
Sequence of Androgen receptor (Homo sapiens) (P10275 whole entry, looked up): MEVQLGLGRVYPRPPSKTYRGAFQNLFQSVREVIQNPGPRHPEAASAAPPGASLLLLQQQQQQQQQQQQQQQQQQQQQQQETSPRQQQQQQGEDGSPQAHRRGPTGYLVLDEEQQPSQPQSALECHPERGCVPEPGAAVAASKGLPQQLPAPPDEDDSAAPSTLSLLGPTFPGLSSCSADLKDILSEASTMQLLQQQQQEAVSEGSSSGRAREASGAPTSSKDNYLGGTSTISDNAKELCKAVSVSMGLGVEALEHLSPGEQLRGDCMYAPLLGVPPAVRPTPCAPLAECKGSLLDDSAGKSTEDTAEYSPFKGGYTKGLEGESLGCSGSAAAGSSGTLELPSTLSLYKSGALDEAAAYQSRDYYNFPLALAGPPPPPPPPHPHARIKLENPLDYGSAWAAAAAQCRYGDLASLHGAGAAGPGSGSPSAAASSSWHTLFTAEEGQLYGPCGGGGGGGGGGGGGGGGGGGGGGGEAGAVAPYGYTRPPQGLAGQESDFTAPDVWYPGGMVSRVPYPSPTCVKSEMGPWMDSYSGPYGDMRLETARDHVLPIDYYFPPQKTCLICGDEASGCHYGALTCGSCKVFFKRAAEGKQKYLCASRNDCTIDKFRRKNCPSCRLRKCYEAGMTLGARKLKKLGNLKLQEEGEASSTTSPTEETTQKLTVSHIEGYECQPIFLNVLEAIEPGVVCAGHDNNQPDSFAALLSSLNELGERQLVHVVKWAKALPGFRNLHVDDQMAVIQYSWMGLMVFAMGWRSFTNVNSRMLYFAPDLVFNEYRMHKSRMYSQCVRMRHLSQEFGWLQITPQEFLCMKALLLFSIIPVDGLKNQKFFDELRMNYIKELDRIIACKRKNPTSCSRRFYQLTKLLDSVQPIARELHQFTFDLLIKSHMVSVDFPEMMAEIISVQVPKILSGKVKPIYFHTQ
Sequence of Aromatase (Homo sapiens) (P11511 whole entry, looked up): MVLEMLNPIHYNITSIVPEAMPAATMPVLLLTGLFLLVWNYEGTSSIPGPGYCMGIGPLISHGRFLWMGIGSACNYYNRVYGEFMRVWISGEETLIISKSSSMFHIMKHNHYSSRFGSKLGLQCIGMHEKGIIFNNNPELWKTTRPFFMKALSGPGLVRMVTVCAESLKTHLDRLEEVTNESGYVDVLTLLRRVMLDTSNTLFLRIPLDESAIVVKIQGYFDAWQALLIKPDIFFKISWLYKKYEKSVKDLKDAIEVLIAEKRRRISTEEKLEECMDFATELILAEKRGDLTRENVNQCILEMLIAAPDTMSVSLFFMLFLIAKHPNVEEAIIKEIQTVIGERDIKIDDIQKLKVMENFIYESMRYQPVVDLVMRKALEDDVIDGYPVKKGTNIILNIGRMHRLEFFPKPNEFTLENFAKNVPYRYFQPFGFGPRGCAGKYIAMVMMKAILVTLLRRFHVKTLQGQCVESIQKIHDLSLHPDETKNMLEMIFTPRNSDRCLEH

Cl/C=C/Cl
not listed: [17] | [18] | [19] | [20]
inactive: all other assays above

c1ccc2c(c1)CCCC2
inactive: all assays above

OCC(O)CCl (configuration not stated)
not listed: [17] | [18] | [19] | [20]
inactive: all other assays above

O=[N+]([O-])c1ccc(Cl)c(Cl)c1
not listed: [17] | [18] | [19] | [20]
inactive: all other assays above

CC12CC1(C)C(=O)N(c1cc(Cl)cc(Cl)c1)C2=O (configuration not stated)
active: [3] 24.3 µM | [17] 6.14 µM and 3.89 µM | [20] 19.3 µM and 9.69 µM
not listed: [10] | [12] | [13] | [14]
inactive: all other assays above

Cc1cccc(N)c1
not listed: [16] | [17] | [18] | [19] | [20]
inactive: all other assays above

O=C(O)CCCc1ccc(N(CCCl)CCCl)cc1
active: [2] 21.1 µM and 770 nM | [3] 1.88 µM and 2.18 µM and 43.3 nM | [4] 3.86 µM | [7] 61.1 µM | [8] 30.8 µM and 27.3 µM
not listed: [17] | [18] | [19] | [20]
inactive: all other assays above

CCSC(=O)N1CCCCCC1
not listed: [17] | [18] | [19] | [20]
inactive: all other assays above

C=CC(=O)OCCCCCC(C)C
80.9 µM (active) and inactive: [13]
inactive: all other assays above

Cc1cccc(C)c1NC(=O)CN1CCCC1=O
not listed: [17] | [18] | [19] | [20]
inactive: all other assays above

CCNc1nc(Cl)nc(NC(C)C)n1
not listed: [17] | [18] | [19] | [20]
inactive: all other assays above

COc1nc(NC(C)C)nc(NC(C)C)n1
not listed: [17] | [18] | [19] | [20]
inactive: all other assays above

CNC(=O)O/N=C/C(C)(C)S(C)(=O)=O
inactive: all assays above

O=[N+]([O-])c1cc([As](=O)(O)O)ccc1O
not listed: [17] | [18] | [19] | [20]
inactive: all other assays above

CN(C)CCC#N
not listed: [17] | [18] | [19] | [20]
inactive: all other assays above

C[C@H]1C(=O)O[C@@H]2CCN3CC=C(COC(=O)[C@](C)(O)[C@]1(C)O)[C@H]23
inactive and 15.4 µM (active): [3]
inactive and 38.6 µM (active): [4]
not listed: [17] | [18] | [19] | [20]
inactive: all other assays above
